Unmarked numbers belong to inactive results. Active and inactive are the calls of the source. Calls follow the shape of the dose curve; as a rule, active = well fitted curve in the direction sought with a large enough effect in the repeat runs; inconclusive = weak or mixed curves; inactive = flat fitted curve, though single readings scatter.
Experiment: qHTS assay to test for compound auto fluorescence at 535 nm (green) in HepG2 cells (AID 720675)
Conditions: green autofluorescence 485/535 nm, 1 h; series mostly up to 91.3 µM; fluorescence, % of fluorescein control: at the top concentration
From the text: National Center for Advancing Translational Sciences [NCATS]
NIH Chemical Genomics Center [NCGC]
U.S. Environmental Protection Agency [EPA]
National Institutes of Environmental Health Sciences [NIEHS]
National Toxicology Program [NTP]
U.S. Food and Drug Administration [FDA]
Compound auto fluorescence often interferes with screening of the compound library against various biological targets and signaling pathways. Some of these compounds may have fluorophoric properties. Such properties may interfere with the assay outputs resulting in false positives and/or negatives. To decrease such complications and ensure the compound activities are relevant in terms of biological response, the Tox21 10K compound library was screened for auto fluorescence.
From the fluorophores used as reporter signals in our screening assays, the auto fluorescence equivalencies of compounds against three fluorophores have been evaluated: Triamterene, Fluorescein and Rose Bengal sodium for blue, green and red fluorescence, respectively. The fluorescence intensities were measured using Excitation/Emission wavelengths at 405/460nm, 485/535nm and 540/590nm for blue, green and red labels, respectively. This assay includes the green fluorescence data.
Tox21 Assay Protocol Summary:
2,000 HepG2 cells in 5 uL of culture medium (MEM containing 10% FBS) per well were dispensed into black wall/clear bottom 1536-well plates using a Multidrop Combi Dispenser (ThermoFisher Scientific, Waltham, MA). The assay plates were incubated overnight at 37 C to allow cell attachment to the well bottom, followed by the transfer of 23 nL compound or DMSO vehicle by a pintool work station (Kalypsys , San Diego, CA). After the assay plates were incubated for 1 hr at 37 C and 5% CO2, fluorescence intensities in the assay plates were measured by an Envision (PerkinElmer, Shelton, CT) plate reader using three labels for measuring blue, green and red fluorescence at […] 460, 535 and 590 nm respectively.
% is scaled to controls: 0 for no effect and ±100 for the full control effect.

| SMILES | fluorescence, % of fluorescein control | outcome |
| --- | --- | --- |
| CC1CC(C)C(=O)C1=O (stereo not given) | 0.0343% | – |
| O=C1c2ccccc2C(=O)C1c1nc2ccccc2c(Br)c1O | 0.234% | – |
| CC1=C(CC=O)C(C)(C)CCC1 | -0.137% | – |
| CC(C)(c1ccccc1)c1ccccc1 | 0.067% | – |
| C/C=C\C/C=C/CCCCCCCCOC(C)=O | 0.0365% | – |
| C=C1C[C@@]23CC[C@H]4[C@@](C)(CCC[C@@]4(C)C(=O)O[C@@H]4O[C@H](CO)[C@@H](O)[C@H](O)[C@H]4O)[C@@H]2CC[C@]1(O[C@@H]1O[C@H](CO)[C@@H](O)[C@H](O[C@@H]2O[C@H](CO)[C@@H](O)[C@H](O)[C@H]2O)[C@H]1O[C@@H]1O[C@H](CO)[C@@H](O)[C@H](O)[C@H]1O)C3 | 0.135% | – |
| CC(=O)c1ccc([N+](=O)[O-])cc1 | -0.0939% | – |
| N#CCCN(CCO)CCO | 0.0574% | – |
| Oc1c(I)cc(I)c2cccnc12 | -0.0896% [at 46 µM] | – |
| CC/C=C1/OC(=O)c2ccccc21 | -0.0414% | – |
| CCOC(=O)c1ccc(I)cc1 | -0.119% | – |
| CCCCC(CC)CN (stereo not given) | 0.44% [at 95.7 µM] | – |
| CCC(=O)OC | 0.0009% | – |
| O=[N+]([O-])c1cc(C2CCCCC2)c(O)c([N+](=O)[O-])c1 | -0.203% | – |
| CC(CN(C)C)C(C)(O)Cc1ccc(Cl)cc1 (stereo not given) | 0.158% [at 46 µM] | – |
| CC1(C)O[C@@H]2C[C@H]3[C@@H]4C[C@H](F)C5=CC(=O)C=C[C@]5(C)[C@H]4[C@@H](O)C[C@]3(C)[C@]2(C(=O)CO)O1 | -0.107% [at 18.6 µM] | – |
| CC[C@]1(O)C[C@H]2CN(CCc3c([nH]c4ccccc34)[C@@](C(=O)OC)(c3cc4c(cc3OC)N(C=O)[C@H]3[C@@](O)(C(=O)OC)[C@H](OC(C)=O)[C@]5(CC)C=CCN6CC[C@]43[C@@H]65)C2)C1 | 0.0963% [at 46 µM] | – |
| c1ccc2c(c1)CCc1ccccc1N2 | 0.074% | – |
| Cc1cscn1 | 0.0006% | – |
| C[C@@H]1CN(CCCn2c3ccccc3c3ccccc32)C[C@H](C)N1 | -0.0455% [at 46 µM] | – |

| SMILES | fluorescence, % of fluorescein control | outcome |
| --- | --- | --- |
| CN(C(=O)CN(CCO)CC(=O)N(C)C(C)(C)Cc1ccccc1)C(C)(C)Cc1ccccc1 | -0.0053% [at 18.6 µM] | – |
| CC(=O)OCC(=O)NCCCOc1cccc(CN2CCCCC2)c1 | – | inactive |
| CC(C)C(O)(c1ccc(OC(F)(F)F)cc1)c1cncnc1 (stereo not given) | 0.063% | – |
| C=C/C(C)=C/C/C=C(\C)CCC=C(C)C | 0.0027% | – |
| CCCCCCNC(=O)n1cc(F)c(=O)[nH]c1=O | -0.0758% [at 46 µM] | – |
| CCC(C)(C)OC | 0.0026% | – |
| CCCCCCCCN | -0.0024% | – |
| CCCCCCCC/C=C\CCCCCCCCO | 0.127% | – |
| NNC(=O)CP(=O)(c1ccccc1)c1ccccc1 | 0.0383% [at 46 µM] | – |
| OC[C@H]1O[C@@H](n2cnc3c(=S)nc[nH]c32)[C@H](O)[C@@H]1O | 0.0459% [at 46 µM] | – |
| OCCOCC#CCOCCO | -0.0323% | – |
| C=Cc1ccc(S(=O)(=O)O)cc1 | – | inactive |
| O=C(O)C[C@H](NC(=O)OCc1ccccc1)C(=O)O | 0.0012% | – |
| CC(=O)OCC[N+](C)(C)C | -0.0318% [at 46 µM] | – |
| CC[N+](CC)(CCNC(=O)C(=O)NCC[N+](CC)(CC)Cc1ccccc1Cl)Cc1ccccc1Cl | -0.0584% [at 46 µM] | – |
| Brc1cc(Br)c(Oc2cc(Br)c(Br)cc2Br)cc1Br | -0.0454% [at 46 µM] | – |
| Cc1ccco1 | 0.108% | – |
| O=C(/C=C/c1ccc(O)c(O)c1)O[C@@H]1C[C@@](OC(=O)/C=C/c2ccc(O)c(O)c2)(C(=O)O)C[C@@H](O)[C@@H]1O | -0.114% [at 46 µM] | – |
| O=c1[nH]c2ccc(Cl)cc2o1 | -0.0035% | – |
| CCOc1ccc(Cc2nccc3cc(OCC)c(OCC)cc23)cc1OCC | 0.127% [at 18.6 µM] | – |

Reference: PubChem BioAssay (Tox21)
